Results from PubChem BioAssay (Tox21).
A number with no mark means an inactive call. Activity calls are given as the source filed them. The call rests on the fitted dose curve; in most records, active means well fitted curve in the direction sought with a large enough effect in the repeat runs; inconclusive means weak or mixed curves; inactive means flat fitted curve, though single readings scatter.

Assay: qHTS assay to test for compound auto fluorescence at 460 nm (blue) in HEK293 cells (AID 720678)
Settings: blue autofluorescence 405/460 nm; series mostly up to 91.3 µM; fluorescence, % of triamterene: at the top concentration
In short: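 Cells were seeded and left to adhere for 4-5 hr at 37C. Compounds were then pin-transferred. After an overnight incubation at 37C under 5% CO2, intrinsic fluorescence at 405/460 nm was measured and referenced to triamterene.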
On the % scale 0 is the no-effect control and ±100 the full control effect; tags describe the fitted curve by direction and shape or compound fluorescence and quenching.

Point of comparison: `CCOC(=O)NNc1ccc(N(CC)CC(C)O)nn1` (stereo not drawn), “fluorescence, % of triamterene” value 0.46% [at 46 µM]. Against it:
- CCCCN(CCCC)CC(O)c1cc(Cl)cc2c1-c1ccc(Cl)cc1/C2=C/c1ccc(Cl)cc1 (stereo not drawn) — lower, 0.024% [at 46 µM]

Point of comparison: `CC(C)(C)C1CCC(=O)CC1`, “fluorescence, % of triamterene” value -0.166%. Against it:
- CCCCCc1ccc(Cl)cc1 — higher, 0.0148%
- C=Cc1cccc(C)c1 — higher, 0.0068%
- CC(C)OC(=O)C(O)(CC(=O)O)CC(=O)O — higher, -0.0294%
- Clc1nnc(Cl)c2ccccc12 — higher, 0.0195%
- [Cl][Pt-2]([Cl])([Cl])[Cl] — higher, -0.0116%
- O=S(=O)(O)c1ccc(N=Nc2c(O)ccc3ccccc23)cc1 — lower, -0.909%
- C1CCC(SSC2CCCCC2)CC1 — higher, 0.0406%
- COc1ccc(NC(=O)CC(C)=O)cc1 — higher, -0.0551%

For `CCN(CC)c1ccc2c(-c3ccc(S(=O)(=O)O)cc3S(=O)(=O)[O-])c3ccc(=[N+](CC)CC)cc-3oc2c1`, the “fluorescence, % of triamterene” value was -0.228% [at 95.7 µM].

Assay: qHTS assay to test for compound auto fluorescence at 590 nm (red) in HEK293 cells (AID 720679); further: potency means the concentration at half of the fitted maximal effect
Settings: red autofluorescence 540/590 nm; series mostly up to 91.3 µM; fluorescence, % of fluorescent control: at the top concentration
In short: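 Each well held 2,000 HEK293 cells in medium containing 10% dialyzed FBS. Following 4-5 hr attachment at 37C, 23 nL test compound or DMSO was added; plates sat overnight, and red fluorescence (540/590nm) was recorded.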

Point of comparison: `CCCCCCOC(=O)C(C)CC` (stereo not drawn), “fluorescence, % of fluorescent control” value -0.271%. Against it:
- CCCCNS(=O)(=O)c1ccc(C)cc1 — higher, 0.148%
- O=C(Oc1ccccc1)Oc1ccccc1 — higher, 0.0353%
- OC1CCCc2ccccc21 (stereo not drawn) — higher, 0.65%
- OC[C@H]1O[C@H](O[C@H]2O[C@H](CO)[C@@H](O)[C@H](O)[C@H]2O)[C@H](O)[C@@H](O)[C@@H]1O — higher, -0.0819%
- CC(C)CCCCCOC(=O)CCS — higher, 0.168%
- CCC(COC(=O)CCS)(COC(=O)CCS)COC(=O)CCS — higher, -0.0031%
- CC(=O)OCC=C(C)C — higher, 0.0042%
- COC(=O)c1ccccc1C — higher, -0.119%
- CN(C)Cc1cc(C(C)(C)C)c(O)c(C(C)(C)C)c1 — higher, -0.0551%
- CC/C=C\CCCCCO — higher, -0.135%
- Cc1ccc(N/N=c2\c(=O)cc/c(=N\Nc3ccc(S(=O)(=O)O)cc3)c2=O)c(C)c1 — higher, 0.35%
- O=C(/C=C/c1ccccc1)OC/C=C/c1ccccc1 — lower, -0.302%
- CCC(=O)OC(=O)CC — higher, 0.321%
- COc1cc(S(=O)(=O)O)c(C)cc1N=Nc1c(O)ccc2cc(S(=O)(=O)O)ccc12 — higher, 2.1%
- O=[N+]([O-])c1cccc(C(F)(F)F)c1 — higher, 0.327%
- Cc1ccc(-c2ccccc2)cc1 — higher, -0.164%
- C[Si](Cl)(c1ccccc1)c1ccccc1 — higher, 0.0708%
- NC(=S)NC(N)=S — higher, 0.284%
- CCCCCc1ccc(Cl)cc1 — higher, 0.408%
- C=Cc1cccc(C)c1 — higher, -0.0685%
- CC(C)OC(=O)C(O)(CC(=O)O)CC(=O)O — higher, 0.0593%
- Clc1nnc(Cl)c2ccccc12 — higher, -0.133%
- [Cl][Pt-2]([Cl])([Cl])[Cl] — higher, -0.119%
- O=S(=O)(O)c1ccc(N=Nc2c(O)ccc3ccccc23)cc1 — higher, 0.109%
- CC(C)(C)C1CCC(=O)CC1 — lower, -0.413%
- C1CCC(SSC2CCCCC2)CC1 — higher, 0.0564%
- COc1ccc(NC(=O)CC(C)=O)cc1 — higher, 0.0706%

With `CCO[Si](OCC)(OCC)OCC` the “fluorescence, % of fluorescent control” value was 0.628% [at 95.7 µM].

With `CN1CCCCC1CCN1c2ccccc2Sc2ccc(S(C)=O)cc21` (stereo not drawn) the Potency was “inactive”.
With `CCN(CC)c1ccc2c(-c3ccc(S(=O)(=O)O)cc3S(=O)(=O)[O-])c3ccc(=[N+](CC)CC)cc-3oc2c1` the Potency was 501 nM [fluorescent] (active).

With `O=C(O)[C@H](O)[C@@H](O)[C@H](O[C@@H]1O[C@H](CO)[C@H](O)[C@H](O)[C@H]1O)[C@H](O)CO` the fluorescence, % of fluorescent control was 0.434% [at 18.6 µM].

Point of comparison: `CCOC(=O)NNc1ccc(N(CC)CC(C)O)nn1` (stereo not drawn), “fluorescence, % of fluorescent control” value -0.0628% [at 46 µM]. Against it:
- CCCCN(CCCC)CC(O)c1cc(Cl)cc2c1-c1ccc(Cl)cc1/C2=C/c1ccc(Cl)cc1 (stereo not drawn) — higher, 0.0699% [at 46 µM]

Assay: qHTS assay to test for compound auto fluorescence at 535 nm (green) in HEK293 cells (AID 720680)
Settings: green autofluorescence 485/535 nm; series mostly up to 91.3 µM; fluorescence, % of fluorescein: at the top concentration

Point of comparison: `CC(C)(C)C1CCC(=O)CC1`, “fluorescence, % of fluorescein” value 0.0076%. Against it:
- CCCCNS(=O)(=O)c1ccc(C)cc1 — lower, -0.144%
- O=C(Oc1ccccc1)Oc1ccccc1 — lower, -0.0226%
- OC1CCCc2ccccc21 (stereo not drawn) — higher, 0.0338%
- OC[C@H]1O[C@H](O[C@H]2O[C@H](CO)[C@@H](O)[C@H](O)[C@H]2O)[C@H](O)[C@@H](O)[C@@H]1O — lower, -0.0374%
- CC(C)CCCCCOC(=O)CCS — lower, -0.0452%
- CCC(COC(=O)CCS)(COC(=O)CCS)COC(=O)CCS — higher, 0.0652%
- CC(=O)OCC=C(C)C — lower, -0.0088%
- CCCCCCOC(=O)C(C)CC (stereo not drawn) — lower, 0.0025%
- COC(=O)c1ccccc1C — lower, -0.0679%
- CN(C)Cc1cc(C(C)(C)C)c(O)c(C(C)(C)C)c1 — higher, 0.0297%
- CC/C=C\CCCCCO — lower, 0.0005%
- Cc1ccc(N/N=c2\c(=O)cc/c(=N\Nc3ccc(S(=O)(=O)O)cc3)c2=O)c(C)c1 — lower, -0.586%
- O=C(/C=C/c1ccccc1)OC/C=C/c1ccccc1 — higher, 0.0188%
- CCC(=O)OC(=O)CC — higher, 0.0084%
- COc1cc(S(=O)(=O)O)c(C)cc1N=Nc1c(O)ccc2cc(S(=O)(=O)O)ccc12 — lower, -1.87%
- O=[N+]([O-])c1cccc(C(F)(F)F)c1 — lower, -0.157%
- Cc1ccc(-c2ccccc2)cc1 — higher, 0.0188%
- ClCCl — lower, -0.114%
- C[Si](Cl)(c1ccccc1)c1ccccc1 — lower, -0.0161%
- NC(=S)NC(N)=S — lower, -0.0919%
- CCCCCc1ccc(Cl)cc1 — higher, 0.0271%
- C=Cc1cccc(C)c1 — lower, -0.0723%
- CC(C)OC(=O)C(O)(CC(=O)O)CC(=O)O — lower, -0.0213%
- Clc1nnc(Cl)c2ccccc12 — lower, -0.074%
- [Cl][Pt-2]([Cl])([Cl])[Cl] — higher, 0.0602%
- O=S(=O)(O)c1ccc(N=Nc2c(O)ccc3ccccc23)cc1 — lower, -0.914%
- C1CCC(SSC2CCCCC2)CC1 — higher, 0.0862%
- COc1ccc(NC(=O)CC(C)=O)cc1 — higher, 0.039%

With `CCCCCCCCCCCCCC[N+](C)(C)C` the Potency was “inactive”.
For `CN1CCCCC1CCN1c2ccccc2Sc2ccc(S(C)=O)cc21` (stereo not drawn), the Potency was “inactive”.

Point of comparison: `O=C(O)[C@H](O)[C@@H](O)[C@H](O[C@@H]1O[C@H](CO)[C@H](O)[C@H](O)[C@H]1O)[C@H](O)CO`, fluorescence, % of fluorescein -0.0275% [at 18.6 µM]. Against it:
- COC(=O)Nc1nc2ccc(C(=O)c3ccccc3)cc2[nH]1 — lower, -0.035% [at 18.6 µM]

Point of comparison: `CCO[Si](OCC)(OCC)OCC`, “fluorescence, % of fluorescein” value -0.124% [at 95.7 µM]. Against it:
- CCN(CC)c1ccc2c(-c3ccc(S(=O)(=O)O)cc3S(=O)(=O)[O-])c3ccc(=[N+](CC)CC)cc-3oc2c1 — higher, 0.899% [at 95.7 µM]

Point of comparison: `CCCCN(CCCC)CC(O)c1cc(Cl)cc2c1-c1ccc(Cl)cc1/C2=C/c1ccc(Cl)cc1` (stereo not drawn), “fluorescence, % of fluorescein” value 0.0046% [at 46 µM]. Against it:
- CCOC(=O)NNc1ccc(N(CC)CC(C)O)nn1 (stereo not drawn) — lower, -0.171% [at 46 µM]
